Experimental data taken from PubChem BioAssay AID2315 (National Center for Advancing Translational Sciences (NCATS), 2010).
The campaign covered roughly 290,000 compounds. About 27,000 (9.3%) were called active. The full list was thinned out, with actives kept by preference. A number with no mark means an inactive call. No stated cut-off is given here; in the data, active means inhibition mostly above about 28% (no sharp cut-off); inactive means mostly below about 43%.

Assay: A qHTS for Small Molecule Inhibitors of Shiga Toxin; further: 0% is about no effect
Settings: Vero cells, Shiga toxin protein synthesis inhibition reporter; at 38.7 µM, hits give high values

For `Cc1cc(NC(=O)c2ccc(F)cc2)ccc1NC(=O)c1ccco1`, which inhibition is on record?
The inhibition was 39.7%.

Which inhibition does the source give for `O=c1[nH]cccc1-c1nc2ccccc2n1Cc1ccc(Cl)cc1` here?
The inhibition was -20.4%.

With `CCc1cc2c(=O)n(-c3ccccc3)c(SCC(=O)O)nc2s1` as the compound, how does the inhibition read?
Its inhibition is -7.15%.

For `CNC(=O)C1CCN(S(=O)(=O)c2c(C)noc2/C=C/c2cccc(C)c2)CC1`, which inhibition is on record?
Its inhibition is -9.45%.

With `CCc1ccc(NC(=O)C(C)OC(=O)/C=C/c2cccc([N+](=O)[O-])c2)cc1` (stereo unspecified) as the compound, how does the inhibition read?
The inhibition was 15.5%.

For `COc1ccc2[nH]c(C(=O)Nc3ccccc3Cl)cc2c1`, which inhibition is on record?
The inhibition was 46.8% (active).

With `O=C(c1ccncc1)N1CCN(c2ccc3ccccc3n2)CC1` as the compound, how does the inhibition read?
Its inhibition is -6.23%.

With `CCc1ccc(NC(=O)Cn2nnc(C(=O)NCc3ccc4c(c3)OCO4)c2N)cc1` as the compound, how does the inhibition read?
The inhibition was 0.685%.

For `O=C(O)c1cccc(N=NN2CCCCCC2)c1`, which inhibition is on record?
The inhibition was 139% (active).

For `CC(=O)n1c(C=Nc2ccccc2)c(O)c2ccccc21`, which inhibition is on record?
The inhibition was 49.2% (active).

Which inhibition does the source give for `O=C(Cc1cccc2ccccc12)NNC(=O)Nc1ccc(Cl)cc1` here?
The inhibition was 62.1%.

Which inhibition does the source give for `COc1cc(C(=O)NCc2ccncc2)cc(Br)c1OCc1ccccc1` here?
Its inhibition is -9.85%.

Which inhibition does the source give for `CC1CCN(S(=O)(=O)c2ccc3c(c2)n(C)c(=O)n3C)CC1` here?
The inhibition was -5.36%.

Which inhibition does the source give for `C=CCn1c(=NC(=O)c2ccc(S(=O)(=O)N3CCCC3)cc2)sc2cc(NC(C)=O)ccc21` here?
The inhibition was -8.21%.

For `O=C(Nc1cccnc1)c1cc([N+](=O)[O-])ccc1Cl`, which inhibition is on record?
The inhibition was -2.48%.

Which inhibition does the source give for `O=S(=O)(Nc1ccccc1)c1ccc(NS(=O)(=O)c2cccs2)cc1` here?
The inhibition was -2.44%.

Which inhibition does the source give for `CN1CCN(/N=C/c2ccc(C#N)cc2)CC1` here?
Its inhibition is 81.4%.

For `CCCc1cc(=O)oc2c(C)c(OCC(=O)Nc3ccccn3)ccc12`, which inhibition is on record?
Its inhibition is 97.8% (active).

With `COc1ccc(-c2cc(C(=O)N(C)Cc3ccccc3)c3ccccc3n2)cc1` as the compound, how does the inhibition read?
The inhibition was -2.41%.

With `CN(C(=O)CN1C(=O)CCSc2ccc(S(=O)(=O)N3CCCC3)cc21)c1ccccc1` as the compound, how does the inhibition read?
The inhibition was -7.94%.

For `O=C(CSc1nnc(Nc2ccccc2)s1)Nc1cccnc1Cl`, which inhibition is on record?
Its inhibition is -14.8%.

Which inhibition does the source give for `C=CCSc1nnc(NC(=O)c2ccc(NC(C)=O)cc2)s1` here?
Its inhibition is 26.6%.

Which inhibition does the source give for `O=C(Cc1ccccc1Cl)N1CCN(c2ccccn2)CC1` here?
Its inhibition is 7.93%.

For `NC(=O)c1cc2ccccc2o/c1=N/NC(=O)c1cccc(F)c1`, which inhibition is on record?
The inhibition was 13.8%.

For `COc1ccc(NC(=O)CS(=O)(=O)c2ccccc2)cc1`, which inhibition is on record?
The inhibition was 28.2% (active).

With `Cc1c(Br)c([N+](=O)[O-])nn1CC(=O)Nc1sc2c(c1C(=O)OC(C)C)CCC(C)C2` (stereo unspecified) as the compound, how does the inhibition read?
The inhibition was -7.24%.
